Rab9 promoter act = activates the Rab9 promoter; Huh7 Rab9 promoter-luciferase reporter, luminescence, 24 h; Potency, µM (highest dose often 9.22 µM), for the others: top-dose activation, negative = inhibition, actives largely listed as activators; 320,000 tested, 2.8% active; note: % of control where 0% means no effect; nearly all actives have a fitted effect of over 60% in size
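Luminescence read-out: Huh7 cells stably expressing Rab9-luciferase, treated 24 h with compound at 37 °C, then lysed with luciferase reagent for 10 min at ambient before reading.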
KinaseGlo FLuc = blocks Kinase-Glo luciferase, a counter-screen artifact | Q27757 | Kinase-Glo luciferase, ATP luminescence, 8 min | Potency, µM (titrated, usually from 38.3 µM), inactives show top-dose activity change, negative = inhibition, hits mostly inhibitors | 200,000 tested, 0.28% active | AID 1379; note: % is set by controls: 0 for no effect and ±100 for the full control effect; nearly all actives have a fitted effect of over 60% in size
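Luminescence was the read-out, taken after 8-minute incubation at ambient temperature. Luciferase turned over luciferin with 10 uM ATP in imidazole pH 7.2 buffer containing KCl, MgCl2, Tween 20 and BSA.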
ELG1 genotox = inducers of genotoxicity in HEK293T ELG1-luciferase cells | HEK293T ELG1-luciferase reporter, luminescence, 16 h | Potency, µM (doses to about 46 µM), inactives show at the highest dose activity change, positive = activation, hits mostly activators | 330,000 tested, 1.3% active | AID 504466; note: % of control where 0% means no effect; nearly all actives have a fitted effect of over 60% in size
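Reporter readout depends on ELG1 protein level, which increases with genetic stress. After 16 hr compound exposure at 37 °C, luciferase activity was quantified using ONE-Glo.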
SMN2 splice enh = SMN2 splice variant enhancement. HEK293 SMN2-luciferase splicing reporter, luminescence, 30-36 h. 210,000 tested, 2.8% active. AID 1458. Potency, µM (doses to about 46.1 µM), for the others: top-dose activity change, positive = activation, actives largely listed as activators; note: % of control where 0% means no effect; nearly all actives have a fitted effect of over 55% in size
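HEK293 cells carry an SMN2 minigene-luciferase reporter in which exon 7 inclusion puts luciferase in frame. Cells were seeded at 2000 cells/well, attached for 10-12 hours, then exposed to compounds for 30-36 hours at 37C before ONE-Glo luminescence.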
NPC1 prom act = activates the NPC1 promoter | Huh7 NPC1 promoter luciferase reporter, 24 h | Potency, µM (top dose mostly 9.22 µM), for the others: top-dose activation, most hits filed as activators | 320,000 tested, 2.4% active; note: % of control where 0% means no effect; nearly all actives have a fitted effect of over 60% in size
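Quantitative HTS used a cell-based reporter: Huh7 cells stably bearing the NPC1 promoter upstream of luciferase were treated with compounds for 24 h, and promoter activation was read as luminescence.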
FLuc modulator = inhibits or activates purified firefly luciferase, miR-21 counter-screen. P08659. purified FLuc, Km substrates, luminescence inhibition. Potency, µM (top dose mostly 57.5 µM), inactives show top-dose activity change, negative = inhibition, usual class: inhibitors. 360,000 tested, 6.9% active;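 note: plate controls were vehicle for no effect and reference inhibitor for full effect; nearly all actives have a fitted effect of over 55% in size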
Target sequence (P08659 whole entry, looked up): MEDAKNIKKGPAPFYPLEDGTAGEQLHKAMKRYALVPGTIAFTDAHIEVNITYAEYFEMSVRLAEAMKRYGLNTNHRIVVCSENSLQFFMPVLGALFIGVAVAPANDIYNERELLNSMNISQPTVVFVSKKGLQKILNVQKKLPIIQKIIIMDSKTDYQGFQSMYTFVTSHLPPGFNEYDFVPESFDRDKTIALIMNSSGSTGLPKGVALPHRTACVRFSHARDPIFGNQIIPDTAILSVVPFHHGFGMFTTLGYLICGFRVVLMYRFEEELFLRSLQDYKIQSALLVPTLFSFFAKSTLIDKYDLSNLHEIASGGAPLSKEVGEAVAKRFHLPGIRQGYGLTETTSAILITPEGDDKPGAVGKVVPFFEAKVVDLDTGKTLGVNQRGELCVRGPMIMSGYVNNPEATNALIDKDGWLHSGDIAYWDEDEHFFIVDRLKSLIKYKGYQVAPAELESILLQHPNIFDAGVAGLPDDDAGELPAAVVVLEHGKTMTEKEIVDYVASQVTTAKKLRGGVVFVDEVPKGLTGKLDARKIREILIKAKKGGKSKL
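Purified P. pyralis luciferase (10nM final) with 10uM D-luciferin and 10uM ATP (Km levels) in 50mM Tris acetate pH 7.5, 10mM Mg acetate, 0.01% Tween-20, 0.05% BSA; qHTS 6-point titration, ~60 µM downward; luminescence read.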
* hit, by the source's call; ? = inconclusive; . = no result shown; [ ] = remark or other dose. Hits are enriched below; roughly 7.5% of the tested compounds scored in any of these assays. Calls come from the whole dose curve; as a rule, active = well fitted curve in the direction sought with a large enough effect; inconclusive = small, poorly fitted or top-dose-only effect, or another doubt; inactive = no such curve, though single readings can be large; an effect the other way counts as inactive or inconclusive. Potency is the fitted concentration of half-maximal effect.

SMILES | Rab9 promoter act | KinaseGlo FLuc | ELG1 genotox | SMN2 splice enh | NPC1 prom act | FLuc modulator
Cc1ccn(CCC(=O)NC2CC(C)(C)Cc3c2cnn3-c2ccccc2C)n1 (stereo unspecified) | 1% | . | -2% | . | -1% | 9%
CN(C)N=Nc1ccc(-c2cn(Cc3ccccc3)cn2)cc1 | ? | . | ? | . | 2.8µM* | 19µM*
Cc1c(O)ccc(C(=O)COc2ccccc2F)c1O | 5% | 0% | ? | -17% | 15% | 21µM*
COCCn1c(SCC(=O)c2c(C)[nH]c3ccccc23)nc2cc(C(=O)NC(C)C)ccc2c1=O | . | . | . | . | . | -5%
Cc1ccc2oc(-c3ccc(C)c(NC(=O)c4ccc(-c5ccccc5[N+](=O)[O-])o4)c3)nc2c1 | . | . | . | -24% | . | 11µM*
CCOC(CNC(=O)CN1C(=O)COc2ccc(S(=O)(=O)N3CCCC3)cc21)OCC | -2% | . | 0% | . | -1% | 1%
CCOc1ccc(CC(=O)NCCc2sc3nc(-c4ccc(F)cc4)nn3c2C)cc1 | . | . | . | . | . | -10%
CCS(=O)(=O)n1nc(-c2ccc(Cl)cc2)nc1SCc1ccccc1 | ? | -1% | 17% | 14µM* | 29% | 15µM*
Nc1c(C(=O)O)sc2nc(-c3ccccc3)c3c(c12)CCCC3 | 1% | -2% | 1% | -6% | -1% | -1%
CC(=O)N1CCN(S(=O)(=O)c2cccc(C(=O)N(Cc3ccccc3)c3cccc(C)c3)c2)CC1 | -6% | . | -1% | . | -2% | 5%
Fc1ccc(-c2nc(-c3cccs3)[nH]c2-c2ccc(F)cc2)cc1 | -1% | 0% | -5% | -33% | 1% | -5%
COc1ccc(O)c(/C=N/Nc2nc3ccccc3[nH]2)c1 | ? | -5% | ? | ? | 5% | 6.7µM*
COc1ccccc1N1CCN(C(=O)CCCn2nc(C)c([N+](=O)[O-])c2C)CC1 | 2% | 1% | -4% | -7% | -3% | 1%
N/C(=N\N=C\c1ccc(Br)o1)c1nonc1N | 1.3µM* | . | ? | . | 2.5µM* | 12µM*
CC1(CC(=O)O)O[C@H]2CCCCC[C@H]2O1 (stereo partly specified) (tested in a mixture with another compound) | . | -6%[7.66 µM] | . | 6%[9.22 µM] | . | .
CCOC(=O)c1cccc(NC(=O)CCC(=O)N2CC(C)Oc3ccc(C)cc32)c1 (stereo unspecified) | . | . | . | . | . | -8%
CC(C)c1ccc(NC(=S)NNC(=O)c2cccs2)cc1 | ? | -2% | ? | ? | ? | 21µM*
Cc1ccccc1-c1cc(=O)c2ccccc2o1 | . | . | 7% | . | . | .
COc1ccccc1Oc1ncnc2c1cnn2-c1ccccc1 | 4µM* | 1% | ? | 13µM* | ? | 12µM*
O=C(NCC1COc2ccccc2O1)c1ccccc1 (stereo unspecified) | 4.5µM* | -2% | ? | 13µM* | 4µM* | 12µM*
Cc1ccc(C(=O)Nc2scc(-c3ccccc3)c2C(=O)O)o1 | 3% | -14% | 7% | 4% | -1% | 15µM*
O=C(COc1ccccc1Cl)NNC(=O)c1ccc(-n2cncn2)c([N+](=O)[O-])c1 | -2% | . | 0% | . | -4% | 2%
Cc1ccc(Oc2ncnc(N)c2[N+](=O)[O-])cc1C | -9% | -1% | -13% | -4% | -3% | 1%
Cc1cc(C(=O)NNC(=S)NC(=O)/C=C/c2ccccc2Cl)n[nH]1 | 6% | 2% | -3% | 2% | 9% | 24µM*
Cc1ccc2nc(-c3ccc(N)cc3)sc2c1S(=O)(=O)O | . | . | . | 14µM* | . | .
SMILES | Rab9 promoter act | KinaseGlo FLuc | ELG1 genotox | SMN2 splice enh | NPC1 prom act | FLuc modulator
COc1ccc(OCc2csc(N)n2)cc1 | 2.8µM* | -9% | ? | 13µM* | ? | ?
COc1cc(OC)cc(C(=O)N2CC(=O)Nc3ccc(Cl)cc3C2c2ccccc2)c1 (stereo unspecified) | . | . | . | -12% | . | -1%
CCCN1C(=O)c2ccc(C(=O)Nc3cc(C)ccc3O)cc2C1=O | ? | . | ? | . | 2.2µM* | 3.4µM*
Cc1ccc(N2NC(=O)/C(=C\c3cc4c(cc3[N+](=O)[O-])OCO4)C2=O)cc1C | -7% | -1% | ? | -23% | -1% | ?
CCOc1ccc(S(=O)(=O)n2nnc3ccccc32)cc1C | -2% | -6% | 3% | -11% | -1% | 2%
Cc1cccnc1NC(=S)Nc1ccc(Br)cc1Cl | 3.2µM* | -4% | ? | 25µM* | 3.2µM* | 4.8µM*
